Measurements from the supplement of paper PMC12645437, “Orthogonal IMiD-Degron Pairs Induce Selective Protein Degradation in Cells” (ACS Chemical Biology, 2025).
Over roughly 8,300 sequences, “log2 fold change of degron read counts, EGFP-low vs EGFP+ sorted cells (limma voom), compound-induced degradation” has its median near -1.1; the highest 2% begin near 3.2. Only a selection was taken, and the highest values are over-represented in it overall.

Biological target: T1, CRBN, Q96SW2
T1 chain: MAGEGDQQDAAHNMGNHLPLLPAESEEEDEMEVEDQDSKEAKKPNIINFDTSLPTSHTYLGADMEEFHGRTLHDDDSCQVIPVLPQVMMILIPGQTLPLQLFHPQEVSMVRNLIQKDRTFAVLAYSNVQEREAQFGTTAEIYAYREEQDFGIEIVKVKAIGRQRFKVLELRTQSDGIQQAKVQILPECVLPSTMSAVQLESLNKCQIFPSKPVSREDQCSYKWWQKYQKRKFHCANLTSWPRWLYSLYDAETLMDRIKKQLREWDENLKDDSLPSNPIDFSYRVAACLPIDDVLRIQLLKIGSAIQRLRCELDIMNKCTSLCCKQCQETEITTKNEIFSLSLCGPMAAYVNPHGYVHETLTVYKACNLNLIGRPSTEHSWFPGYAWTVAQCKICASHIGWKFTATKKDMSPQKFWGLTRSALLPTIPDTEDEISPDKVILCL
Test: log2 fold change of degron read counts, EGFP-low vs EGFP+ sorted cells (limma voom), compound-induced degradation; higher = more compound-induced degradation of the degron-EGFP fusion; degrons are variants of IKZF1/3 zinc finger 2; compound dose not given here
Settings: Jurkat, 18 h

[1] = compound: compound 19 (5-tert-butyl-thalidomide)
[2] = compound: compound 22 (5-morpholino-thalidomide)
[3] = compound: compound 33 (diphenyl IMiD analogue)
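Further: pooled lentiviral library of zinc finger degron-EGFP fusions in mCherry-positive Jurkat cells, FACS-sorted after compound exposure, with degron abundance counted by next-generation sequencing.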

B1: 46F_47Q_49N_50Q_52G_53R_54E_55F_67L_, Q9UKT9 (peptide)
chain: FQCNQCGREFTQKGNLLRHIKL
For B1, the “log2 fold change of degron read counts” value [1] was -3.47, the “log2 fold change of degron read counts” value [2] was -3.04 and the “log2 fold change of degron read counts” value [3] was -3.68. For the same sequence, the “log2 fold change of degron read counts” value (compound: thalidomide) was -2.95.

B2: 46F_47D_49E_50Q_52G_53A_54C_55F_67L_, Q9UKT9 (peptide)
chain: FDCEQCGACFTQKGNLLRHIKL
In the case of B2, the “log2 fold change of degron read counts” value [1] is reported as -1.94, the “log2 fold change of degron read counts” value [2] is reported as -2.86 and the “log2 fold change of degron read counts” value [3] is reported as -2.08. For the same sequence, the “log2 fold change of degron read counts” value (compound: thalidomide) was -2.3.

B3: 46F_47G_49D_50I_52G_53A_54A_55F_67L_, Q9UKT9 (peptide)
chain: FGCDICGAAFTQKGNLLRHIKL
B3 was tested, and the “log2 fold change of degron read counts” value [1] was 1.51, the “log2 fold change of degron read counts” value [2] was 0.584 and the “log2 fold change of degron read counts” value [3] was 0.961. For the same sequence, the “log2 fold change of degron read counts” value (compound: thalidomide) was -0.234.

B4: 46L_47L_49P_50I_52G_53F_54P_55C_67L_, Q9UKT9 (peptide)
chain: LLCPICGFPCTQKGNLLRHIKL
In the case of B4, the “log2 fold change of degron read counts” value [1] is reported as -0.669, the “log2 fold change of degron read counts” value [2] is reported as 1.1 and the “log2 fold change of degron read counts” value [3] is reported as 1.61. The “log2 fold change of degron read counts” value (compound: thalidomide) was 2.14.

B5: 46F_47D_49N_50Q_52G_53A_54T_55F_67L_, Q9UKT9 (peptide)
chain: FDCNQCGATFTQKGNLLRHIKL
B5 was tested, and the “log2 fold change of degron read counts” value [1] was -2.56, the “log2 fold change of degron read counts” value [2] was -3.15 and the “log2 fold change of degron read counts” value [3] was -3.02. The “log2 fold change of degron read counts” value (compound: thalidomide) was -2.62.

B6: 46F_47W_49P_50I_52G_53H_54R_55F_67L_, Q9UKT9 (peptide)
chain: FWCPICGHRFTQKGNLLRHIKL
In the case of B6, the “log2 fold change of degron read counts” value [1] is reported as -0.606, the “log2 fold change of degron read counts” value [2] is reported as 0.31 and the “log2 fold change of degron read counts” value [3] is reported as -0.595. The “log2 fold change of degron read counts” value (compound: thalidomide) was -0.478.

B7: 46L_47A_49N_50Q_52G_53F_54F_55C_67L_, Q9UKT9 (peptide)
chain: LACNQCGFFCTQKGNLLRHIKL
In the case of B7, the “log2 fold change of degron read counts” value [1] is reported as -0.913, the “log2 fold change of degron read counts” value [2] is reported as -1.22 and the “log2 fold change of degron read counts” value [3] is reported as -1.37. For the same sequence, the “log2 fold change of degron read counts” value (compound: thalidomide) was -0.847.

B8: 46F_47H_49E_50I_52G_53R_54P_55F_67L_, Q9UKT9 (peptide)
chain: FHCEICGRPFTQKGNLLRHIKL
B8 was tested, and the “log2 fold change of degron read counts” value [1] was 1.69, the “log2 fold change of degron read counts” value [2] was 0.386 and the “log2 fold change of degron read counts” value [3] was 0.306. For the same sequence, the “log2 fold change of degron read counts” value (compound: thalidomide) was -0.468.

B9: 46F_47T_49S_50V_52G_53H_54S_55F_67L_, Q9UKT9 (peptide)
chain: FTCSVCGHSFTQKGNLLRHIKL
In the case of B9, the “log2 fold change of degron read counts” value [1] is reported as -2.98, the “log2 fold change of degron read counts” value [2] is reported as -3.17 and the “log2 fold change of degron read counts” value [3] is reported as -2.89. The “log2 fold change of degron read counts” value (compound: thalidomide) was -2.9.

B10: 46F_47I_49E_50V_52G_53A_54R_55F_67L_, Q9UKT9 (peptide)
chain: FICEVCGARFTQKGNLLRHIKL
For B10, the “log2 fold change of degron read counts” value [1] was 0.108, the “log2 fold change of degron read counts” value [2] was 2.04 and the “log2 fold change of degron read counts” value [3] was 1.51. For the same sequence, the “log2 fold change of degron read counts” value (compound: thalidomide) was 2.6.

B11: 46F_47E_49E_50V_52G_53A_54R_55F_67L_, Q9UKT9 (peptide)
chain: FECEVCGARFTQKGNLLRHIKL
In the case of B11, the “log2 fold change of degron read counts” value [1] is reported as 1.13, the “log2 fold change of degron read counts” value [2] is reported as -0.689 and the “log2 fold change of degron read counts” value [3] is reported as 1.27. The “log2 fold change of degron read counts” value (compound: thalidomide) was 3.29.

B12: 46F_47C_49E_50V_52G_53A_54R_55F_67L_, Q9UKT9 (peptide)
chain: FCCEVCGARFTQKGNLLRHIKL
In the case of B12, the “log2 fold change of degron read counts” value [1] is reported as 3.05, the “log2 fold change of degron read counts” value [2] is reported as 3.02 and the “log2 fold change of degron read counts” value [3] is reported as 1.45. For the same sequence, the “log2 fold change of degron read counts” value (compound: thalidomide) was 2.9.

B13: 46F_47Y_49E_50V_52G_53A_54D_55F_67L_, Q9UKT9 (peptide)
chain: FYCEVCGADFTQKGNLLRHIKL
In the case of B13, the “log2 fold change of degron read counts” value [1] is reported as 0.695, the “log2 fold change of degron read counts” value [2] is reported as 1.02 and the “log2 fold change of degron read counts” value [3] is reported as 0.125. The “log2 fold change of degron read counts” value (compound: thalidomide) was -1.36.

B14: 46F_47Y_49E_50V_52G_53A_54L_55F_67L_, Q9UKT9 (peptide)
chain: FYCEVCGALFTQKGNLLRHIKL
For B14, the “log2 fold change of degron read counts” value [1] was 3.18, the “log2 fold change of degron read counts” value [2] was 3.03 and the “log2 fold change of degron read counts” value [3] was 2.24. For the same sequence, the “log2 fold change of degron read counts” value (compound: thalidomide) was 0.431.

B15: 46F_47W_49E_50V_52G_53A_54R_55F_67L_, Q9UKT9 (peptide)
chain: FWCEVCGARFTQKGNLLRHIKL
With B15 the “log2 fold change of degron read counts” value [1] was 3.36, the “log2 fold change of degron read counts” value [2] was 3.82 and the “log2 fold change of degron read counts” value [3] was 1.63. The “log2 fold change of degron read counts” value (compound: thalidomide) was 1.59.

B16: 46F_47D_49E_50V_52G_53A_54R_55F_67L_, Q9UKT9 (peptide)
chain: FDCEVCGARFTQKGNLLRHIKL
For B16, the “log2 fold change of degron read counts” value [1] was 3.09, the “log2 fold change of degron read counts” value [2] was 1.52 and the “log2 fold change of degron read counts” value [3] was 0.571. For the same sequence, the “log2 fold change of degron read counts” value (compound: thalidomide) was 2.08.

B17: 46F_47F_49E_50V_52G_53A_54L_55F_67L_, Q9UKT9 (peptide)
chain: FFCEVCGALFTQKGNLLRHIKL
In the case of B17, the “log2 fold change of degron read counts” value [1] is reported as 2.55, the “log2 fold change of degron read counts” value [2] is reported as 2.63 and the “log2 fold change of degron read counts” value [3] is reported as 1.79. The “log2 fold change of degron read counts” value (compound: thalidomide) was 0.407.

B18: 46F_47F_49E_50V_52G_53A_54R_55F_67L_, Q9UKT9 (peptide)
chain: FFCEVCGARFTQKGNLLRHIKL
With B18 the “log2 fold change of degron read counts” value [1] was 3.78, the “log2 fold change of degron read counts” value [2] was 3.71 and the “log2 fold change of degron read counts” value [3] was 1.69. For the same sequence, the “log2 fold change of degron read counts” value (compound: thalidomide) was 2.19.

B19: 46F_47W_49E_50V_52G_53A_54L_55F_67L_, Q9UKT9 (peptide)
chain: FWCEVCGALFTQKGNLLRHIKL
With B19 the “log2 fold change of degron read counts” value [1] was 2.17, the “log2 fold change of degron read counts” value [2] was 2.69 and the “log2 fold change of degron read counts” value [3] was 1.86. The “log2 fold change of degron read counts” value (compound: thalidomide) was -0.0715.

B20: 46F_47W_49E_50V_52G_53A_54D_55F_67L_, Q9UKT9 (peptide)
chain: FWCEVCGADFTQKGNLLRHIKL
With B20 the “log2 fold change of degron read counts” value [1] was -0.303, the “log2 fold change of degron read counts” value [2] was 0.852 and the “log2 fold change of degron read counts” value [3] was -0.582. The “log2 fold change of degron read counts” value (compound: thalidomide) was -1.26.

B21: 46F_47Y_49E_50V_52G_53A_54R_55F_67L_, Q9UKT9 (peptide)
chain: FYCEVCGARFTQKGNLLRHIKL
With B21 the “log2 fold change of degron read counts” value [1] was 3.84, the “log2 fold change of degron read counts” value [2] was 3.8 and the “log2 fold change of degron read counts” value [3] was 2.26. The “log2 fold change of degron read counts” value (compound: thalidomide) was 1.95.
